# Measured values as given in PubChem BioAssay AID686948 (National Center for Advancing Translational Sciences (NCATS), 2013).
# Calls of active or inactive are those of the source. Calls follow the shape of the dose curve; as a rule, active = well fitted inhibition curve with a large enough effect; inactive = flat fitted curve, though single readings scatter.
# Molecular target: Tyrosine-protein kinase Yes (Homo sapiens) (UniProt P07947)
# Assay: qHTS for small molecule inhibitors of Yes1 kinase: Confirmatory screen on the cherrypicks
# Settings: Recombinant Yes1, ADP-Glo luminescence, poly(E4Y) substrate
# Excerpt: The Src family of non-receptor protein tyrosine kinases contains nine members, including Yes1, Src, Fyn, Lyn, and […]. These kinases have important roles in a variety of cellular functions, such as cell proliferation, survival, and differentiation. Src, the most well characterized member of this family, has been previously identified as a proto-oncogene. […] In melanoma, it has been shown that Yes1, and not other family members, such as Src, is functionally involved in the malignant phenotype. Additionally, a recent study examining the downregulation of Yes1 by shRNA found significant effects on cell survival/growth for basal-like and Her2-positive breast cancers. […]
# Two microliter of Yes1 enzyme (columns 1-2, 5-48; Millipore, Billerica, MA) are dispensed into Greiner, white solid-bottom 1536-well assay plates; columns 3 and 4 receive buffer without Yes1 as a control for maximum inhibition. […] The production of ADP is then quantified by the ADP-Glo Kit (Promega, Madison, WI). First, 2 uL of the first kit reagent is added, and the reaction is incubated for 45 minutes; then, 4 uL of the second kit reagent are added and the reaction is incubated for 30 minutes at which time the luminescence is read on a Viewlux plate reader (Perkin-Elmer, Waltham, MA). […]
# Chain of Tyrosine-protein kinase Yes (Homo sapiens) (P07947 whole entry, looked up): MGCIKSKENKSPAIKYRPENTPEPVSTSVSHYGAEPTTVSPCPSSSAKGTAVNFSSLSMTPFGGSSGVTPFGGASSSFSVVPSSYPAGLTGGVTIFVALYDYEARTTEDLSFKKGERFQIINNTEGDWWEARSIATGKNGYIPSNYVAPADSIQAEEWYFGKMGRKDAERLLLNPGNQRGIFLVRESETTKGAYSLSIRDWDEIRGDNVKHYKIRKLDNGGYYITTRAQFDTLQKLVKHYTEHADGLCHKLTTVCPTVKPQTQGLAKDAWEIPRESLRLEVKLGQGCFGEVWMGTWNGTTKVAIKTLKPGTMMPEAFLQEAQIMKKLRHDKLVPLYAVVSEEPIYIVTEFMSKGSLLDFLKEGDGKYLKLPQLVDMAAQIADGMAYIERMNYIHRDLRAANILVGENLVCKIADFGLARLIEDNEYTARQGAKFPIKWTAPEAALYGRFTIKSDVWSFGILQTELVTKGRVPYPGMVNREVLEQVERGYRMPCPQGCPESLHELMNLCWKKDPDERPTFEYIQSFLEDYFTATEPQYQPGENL
structure (smiles),measurement,value
c1cc(-c2cnn3cc(-c4ccc(OCCN5CCCCC5)cc4)cnc23)ccn1,Potency,0.196 µM (active)
